Where “and” joins values, the source holds several entries; their conditions need not be identical. Equal entries are not always repeated. Hit rate of the full screen: of about 5,500 compounds, about 2,000 (36%) were called active. Roughly 18% stayed inconclusive and do not appear here. No stated cut-off is given here; in the data, active means normalized growth mostly below about 0.91 (no sharp cut-off); inconclusive means no clear call, values can overlap the other calls; inactive means mostly above about 0.92. This is one part of the list.
Assay: chemical genetic growth profiling, strain panel (AID 1159580);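 further: tested at 20 µM; growth read once vehicle control cultures reached saturation at 30 °C; 1 = growth at the plate median or of vehicle wells; lower values mean less growth of the strain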
Settings: S. cerevisiae deletion strains, growth OD

Measured: normalized growth

CC(C)C(=O)Nc1ccc([N+](=O)[O-])c(C(F)(F)F)c1
inactive: locus YAL013W, strain DEP1, active compounds read low 0.995 | locus YAL021C, strain ccr4, active compounds read low 1.03 | locus YAL026C, strain drs2, active compounds read low 1.01 | locus YAL030W, strain snc1, active compounds read low 1.02 | locus YAL040C, strain CLN3, active compounds read low 0.959 | locus YBL061C, strain skt5, active compounds read low 1.02 | locus YBR009C, strain hhf1, active compounds read low 1.03 | locus YBR021W, strain FUR4, active compounds read low 0.929 | locus YBR023C, strain chs3, active compounds read low 1.03 | locus YBR171W, strain sec66, active compounds read low 1.04 | locus YBR229C, strain ROT2, active compounds read low 0.99 | locus YBR231C, strain swc5, active compounds read low 0.994 | locus YBR279W, strain paf1, active compounds read low 1.02 | locus YCL011C, strain gbp2, active compounds read low 1.02 | locus YCL016C, strain dcc1, active compounds read low 1.01 | locus YCL029C, strain bik1, active compounds read low 0.99 | locus YCL061C, strain MRC1 (second series), active compounds read low 0.999 | locus YCL069W, strain vba3, active compounds read low 1.02 | locus YCR088W, strain abp1, active compounds read low 1.01 | locus YDL005C, strain med2, active compounds read low 1.03 | locus YDL035C, strain GPR1, active compounds read low 0.993 | locus YDL040C, strain nat1, active compounds read low 1.02 | locus YDL074C, strain BRE1, active compounds read low 0.946 | locus YDL101C, strain DUN1, active compounds read low 0.993 | locus YDL134C, strain PPH21, active compounds read low 0.991 | locus YDL185W, strain tfp1, active compounds read low 0.98 | locus YDL192W, strain arf1, active compounds read low 0.977 | locus YDR001C, strain nth1, active compounds read low 1.02 | locus YDR069C, strain doa4, active compounds read low 1.02 | locus YDR101C, strain arx1, active compounds read low 0.969 | locus YDR137W, strain rgp1, active compounds read low 0.983 | locus YDR150W, strain NUM1, active compounds read low 0.994 and 0.998 | locus YDR159W, strain sac3, active compounds read low 1.03 | locus YDR162C, strain NBP2, active compounds read low 0.982 | locus YDR195W, strain ref2 1.07 | locus YDR297W, strain sur2, active compounds read low 1.01 | locus YDR318W, strain mcm21, active compounds read low 0.964 | locus YDR334W, strain swr1, active compounds read low 1.01 | locus YDR335W, strain msn5, active compounds read low 1.03 | locus YDR363W, strain ESC2, active compounds read low 1.05 | locus YDR388W, active compounds read low 0.961 | locus YDR392W, strain spt3, active compounds read low 0.999 | locus YDR502C, strain sam2, active compounds read low 0.96 | locus YEL003W, strain gim4, active compounds read low 1.02 | locus YEL037C, strain rad23, active compounds read low 1.02 | locus YEL061C, strain CIN8 (second series), active compounds read low 1.01 | locus YEL061C, strain CIN8, active compounds read low 0.993 | locus YER002W, strain NOP16, active compounds read low 0.972 | locus YER015W, strain faa2, active compounds read low 1.02 | locus YER016W, strain bim1, active compounds read low 1.01 | locus YER110C, active compounds read low 0.979 | locus YER111C, strain swi4, active compounds read low 1.03 | locus YER155C, strain BEM2 (second series), active compounds read low 0.993 | locus YER155C, strain BEM2, active compounds read low 0.985 | locus YER167W, strain BCK2, active compounds read low 0.969 | locus YFR010W, strain ubp6, active compounds read low 1.04 | locus YGL078C, strain dbp3, active compounds read low 0.984 | locus YGL086W, strain mad1, active compounds read low 0.984 | locus YGL167C, strain pmr1, active compounds read low 1.03 | locus YGL173C, strain kem1, active compounds read low 1.03 | locus YGL227W, strain vid30, active compounds read low 1.03 | locus YGL240W, strain doc1, active compounds read low 1.01 | locus YGL248W, strain PDE1, active compounds read low 0.988 | locus YGL253W, strain hxk2, active compounds read low 1.02 | locus YGR078C, strain PAC10, active compounds read low 0.992 and 0.982 | locus YGR135W, strain pre9, active compounds read low 0.968 | locus YGR229C, strain SMI1, active compounds read low 0.978 | locus YGR252W, strain gcn5, active compounds read low 0.916 | locus YHR013C, strain ard1, active compounds read low 0.995 | locus YHR027C, strain rpn1, active compounds read low 1.04 | locus YHR030C, strain SLT2, active compounds read low 0.994 and 0.977 | locus YHR079C, strain IRE1 (second series), active compounds read low 0.975 | locus YHR079C, strain IRE1, active compounds read low 0.964 | locus YHR094C, strain hxt1, active compounds read low 0.98 | locus YHR129C, strain ARP1, active compounds read low 0.981 | locus YHR142W, strain chs7, active compounds read low 1.03 | locus YHR200W, strain rpn10, active compounds read low 0.963 | locus YIL066C, strain RNR3, active compounds read low 0.986 | locus YIL073C, strain SPO22, active compounds read low 0.98 | locus YIL125W, strain kgd1, active compounds read low 0.983 | locus YIR030C, strain dcg1, active compounds read low 0.973 | locus YJL092W, strain hpr5, active compounds read low 1.03 | locus YJL095W, strain BCK1 (second series), active compounds read low 1.01 | locus YJL095W, strain BCK1, active compounds read low 0.958 and 0.976 | locus YJL115W, strain asf1, active compounds read low 1.03 | locus YJL129C, strain trk1, active compounds read low 1.04 | locus YJL134W, strain LCB3, active compounds read low 0.986 | locus YJL154C, strain vps35, active compounds read low 1.02 | locus YJL164C, strain tpk1, active compounds read low 1.02 | locus YJL166W, strain qcr8, active compounds read low 1.02 | locus YJL168C, strain set2, active compounds read low 0.977 | locus YJL187C, strain SWE1 (second series), active compounds read low 0.988 | locus YJR043C, strain POL32, active compounds read low 0.967 | locus YJR066W, strain TOR1, active compounds read low 0.92 | locus YJR075W, strain HOC1, active compounds read low 0.98

From PubChem BioAssay AID1159580 (chemical genetic matrix, 2015)
